Several values for one entry are separate records, joined by “and”; a condition that tells them apart may be missing. Equal values may be shown once. The panel holds about 83,000 compounds, 20% with a hit somewhere; the sample as a whole holds those more often.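 Negative percent growth values reflect cell death: -40 means 40% of the cells present at the start died, and -100 means all died.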 Activity calls are given as the source filed them. The calls were made as follows: active = growth percent below 10; inactive = the rest.
What was measured:
Assay in all cases: NCI-60 one-dose screen, 48 h (100 = growth as untreated, 0 = no growth, -100 = all killed)
Settings in all cases: 10 µM
HOP-92 NSCLC = tested on: HOP-92 NSCLC
K-562 leukemia = tested on: K-562 leukemia
MALME-3M melanoma = tested on: MALME-3M melanoma
RXF 393 renal = tested on: RXF 393 renal
UACC-257 melanoma = tested on: UACC-257 melanoma
LOX IMVI melanoma = tested on: LOX IMVI melanoma
SK-MEL-28 melanoma = tested on: SK-MEL-28 melanoma
SK-MEL-2 melanoma = tested on: SK-MEL-2 melanoma
SN12C renal = tested on: SN12C renal
A498 renal = tested on: A498 renal
RPMI-8226 leukemia = tested on: RPMI-8226 leukemia
OVCAR-3 ovarian = tested on: OVCAR-3 ovarian
BT-549 breast = tested on: BT-549 breast
MDA-MB-435 melanoma = tested on: MDA-MB-435 melanoma
HCC-2998 colon = tested on: HCC-2998 colon
TK-10 renal = tested on: TK-10 renal
CAKI-1 renal = tested on: CAKI-1 renal

Compound | growth (HOP-92 NSCLC) | growth (K-562 leukemia) | growth (MALME-3M melanoma) | growth (RXF 393 renal) | growth (UACC-257 melanoma) | growth (LOX IMVI melanoma) | growth (SK-MEL-28 melanoma) | growth (SK-MEL-2 melanoma) | growth (SN12C renal) | growth (A498 renal) | growth (RPMI-8226 leukemia) | growth (OVCAR-3 ovarian) | growth (BT-549 breast) | growth (MDA-MB-435 melanoma) | growth (HCC-2998 colon) | growth (TK-10 renal) | growth (CAKI-1 renal)
COC1[C@@H]2C[C@H]3C(C)(C)O[C@@](C/C=C(/C)C(=O)O)(C2=O)[C@]32Oc3c(CC=C(C)C)c4c(c(O)c3C(=O)[C@H]12)C=CC(C)(C)O4 (stereo partly specified) | -36.4% (active) | 2.55% (active) | -90.2% (active) | -81.1% (active) | -48.2% (active) | -97.2% (active) | -61.4% (active) | -65.5% (active) | -16.7% (active) | -67.8% (active) | -17% (active) | -90.6% (active) | -3.07% (active) | -58.2% (active) | -81.9% (active) |  | 
CN(CCF)/N=N/c1nc[nH]c1C(N)=O | 77.9% (inactive) | 22.2% (inactive) | 37.5% (inactive) | 76.6% (inactive) | 53.8% (inactive) | 17.5% (inactive) | 49.3% (inactive) | -20.9% (active) | 48.4% (inactive) | 87% (inactive) | 25.5% (inactive) |  | 85.8% (inactive) | 39.6% (inactive) | 38.7% (inactive) | 25.2% (inactive) | 14.1% (inactive)
CC(=O)O[C@@H]1[C@@H]2O[C@H]2[C@@](C)(O)C(=O)[C@@H](C)C/C=C/[C@H]2[C@@H]3O[C@]3(C)[C@@H](C)C3[C@H](Cc4ccccc4)NC(=O)[C@@]312 (stereo partly specified) | -28.8% (active) | 68.8% (inactive) | 71% (inactive) | 20.3% (inactive) |  | 14.7% (inactive) | 71% (inactive) | 72.1% (inactive) | 62.6% (inactive) | 3.87% (active) | 81.8% (inactive) | 54.2% (inactive) | 29.8% (inactive) | 70.9% (inactive) | 77.4% (inactive) | -8.91% (active) | 
CC1=C2C(=C[C@@](C)(COC(=O)c3ccc(S(=O)(=O)F)cc3)[C@@H]2OC(=O)c2ccc(S(=O)(=O)F)cc2)C(=O)[C@](C)(O)C12CC2 | -17.1% (active) | 23.8% (inactive) | -57.3% (active) |  | 60% (inactive) | 6.84% (active) | 7.54% (active) |  | 21% (inactive) |  | 67% (inactive) |  | -90.2% (active) | 3.18% (active) | -60% (active) | -3.99% (active) | -2.73% (active)
O=C(CCCc1ccc(N(CCCl)CCCl)cc1)OCc1ccccc1 | 103% (inactive) | 93.8% (inactive) | 92% (inactive) | 109% (inactive) | 94.1% (inactive) | 77.2% (inactive) | 101% (inactive) | 111% (inactive) | 79.1% (inactive) | 98.5% (inactive) | 96.3% (inactive) |  | 95.5% (inactive) | 94.4% (inactive) | 101% (inactive) | 107% (inactive) | 73.7% (inactive)
CC1=C2C(=C[C@@](C)(C=O)[C@@H]2O)C(=O)[C@](C)(O)C12CC2 | -8.36% (active) | 24.2% (inactive) | -32.6% (active) | -77% (active) | 6.75% (active) | 2.16% (active) | -8.99% (active) | -37.8% (active) | 26.1% (inactive) | -57% (active) |  | -10.1% (active) | -6.13% (active) |  | -25.1% (active) | 2.16% (active) | 12.6% (inactive)
C/C=C/CC(C)C(O)[C@H](NC(=O)[C@@H]1CCCN1C(=O)C(C)(C)NC(=O)CCCCCCCCC)C(=O)NC(C)(C)C(=O)N[C@@H](CCC(N)=O)C(=O)N[C@H](CCC(N)=O)C(=O)NC(C)(C)C(=O)NC(C)(C)C(=O)N[C@@H](CCC(N)=O)C(=O)N[C@H](CC(C)C)C(=O)N[C@H](CO)CC(C)C (stereo partly specified) | -16.5% (active) and -24.9% (active) | -50.1% (active) and 18% (inactive) | -41.5% (active) and -92.4% (active) | -54.3% (active) and -73.3% (active) | -71.9% (active) and -73.2% (active) | -78.5% (active) and -80.2% (active) | -84.9% (active) and -100% (active) | -48.1% (active) and -31.4% (active) | 2.83% (active) and -20.9% (active) | -48.1% (active) and -26.1% (active) | -13.2% (active) and -31.7% (active) | -18.7% (active) | -77.4% (active) and -78.3% (active) | -52.8% (active) and -87.1% (active) | -36.1% (active) and -5.11% (active) | 25.8% (inactive) and -4.38% (active) | 17.6% (inactive) and 1.1% (active)
C[C@@H]1CCC/C=C/[C@H]2C[C@@H](O)C[C@@H]2[C@@H](O)/C=C/C(=O)O1 | -4.99% (active) | 15% (inactive) | -7.08% (active) | -8.61% (active) |  | -70% (active) | 18.3% (inactive) | -38.9% (active) | 11.4% (inactive) | -14.7% (active) | -1.65% (active) | -1.9% (active) | 6.57% (active) | 17.5% (inactive) | 21.1% (inactive) | -45% (active) | 
CC1=C2C(=O)[C@](C)(CO)C=C2C(=O)[C@](C)(O)C12CC2 | -6.97% (active) | 16.5% (inactive) | -24.5% (active) | -82.9% (active) | 25.3% (inactive) | -25.9% (active) | 17.9% (inactive) | -35.6% (active) | 40.2% (inactive) | -35.9% (active) |  | 4.36% (active) | 8.15% (active) |  | -2.5% (active) | -6.25% (active) | 45.8% (inactive)
CC1=C2C(=C[C@@](C)(COS(C)(=O)=O)[C@@H]2O)C(=O)[C@](C)(O)C12CC2 | -15.5% (active) | 3.56% (active) | -33% (active) | -78.1% (active) | 0.386% (active) | -3.47% (active) | -28.4% (active) | -39.5% (active) | 13.8% (inactive) | -61% (active) |  | 7.64% (active) | -15.9% (active) |  | -25.7% (active) | 5.33% (active) | -31.5% (active)
C=C1[C@@H](C)C2[C@H](Cc3ccccc3)NC(=O)[C@]23[C@H](OC(C)=O)/C=C/[C@@](C)(O)C(=O)[C@@H](C)C/C=C/[C@H]3[C@@H]1O (stereo partly specified) | -37.8% (active) | 76.1% (inactive) | 81.2% (inactive) | -1.19% (active) |  | 1.65% (active) | 87.1% (inactive) | 81.5% (inactive) | 79% (inactive) | -18.8% (active) | 19.8% (inactive) | 81.2% (inactive) | 12.4% (inactive) | 64.1% (inactive) | 78.5% (inactive) | 26.4% (inactive) | 
CC1=C(CN(O)C(N)=O)C2=C(C)C3(CC3)[C@](C)(O)C(=O)C2=C1 | -3.67% (active) | 0.207% (active) | 2.97% (active) | -85.3% (active) | 6.8% (active) | 56% (inactive) | -28.4% (active) | -28.8% (active) | 25.1% (inactive) | -76.5% (active) | -22.7% (active) | -3.14% (active) | 12.9% (inactive) | -42.8% (active) | -63.1% (active) | -5.27% (active) | 4.61% (active)
C[C@@H]1C[C@H]2C(=O)O[C@@H](C)C(NC(=O)[C@H](Cc3cc(F)cc(F)c3)NC(=O)Nc3ccc(OS(=O)(=O)F)cc3)C(=O)N3CCC[C@H]3C(=O)N3CCO[C@H](C)[C@H]3C(=O)N[C@@H](CO)C(=O)N2C1 (stereo partly specified) | 9.16% (active) | 20.7% (inactive) | 39% (inactive) | -5.55% (active) | 16.2% (inactive) | 7.58% (active) | 40.5% (inactive) |  | 21.1% (inactive) |  | 19.7% (inactive) |  | 22.4% (inactive) | 20.8% (inactive) | 23.9% (inactive) | 71.7% (inactive) | 39.4% (inactive)
N#Cc1c(-n2c(Br)c(Br)c3cc(Br)ccc32)[nH]c2c(Br)cc(Br)cc12 | -31.4% (active) | 7.11% (active) | -17.4% (active) | -31.7% (active) | -23.8% (active) | -25.2% (active) | 5.46% (active) | -61.2% (active) | 0.622% (active) | -73% (active) | -3.21% (active) |  | -54.7% (active) | -0.901% (active) | 2.82% (active) | -2.55% (active) | -3.39% (active)
C/C=C/CC(C)C(O)[C@H](NC(=O)[C@@H]1CCCN1C(=O)C(C)(C)NC(=O)CCCCCCC)C(=O)N[C@@](C)(CC)C(=O)N[C@@H](CCC(N)=O)C(=O)N[C@H](CCC(N)=O)C(=O)NC(C)(C)C(=O)NC(C)(C)C(=O)N[C@@H](CCC(N)=O)C(=O)N[C@H](CC(C)C)C(=O)N[C@H](CO)CC(C)C (stereo partly specified) | 106% (inactive) and 29.4% (inactive) | 101% (inactive) and 6.14% (active) | 109% (inactive) and -65.1% (active) | 112% (inactive) and -10.7% (active) | 106% (inactive) and -33.7% (active) | 33.2% (inactive) | 107% (inactive) and -74.9% (active) | 115% (inactive) and 34% (inactive) | 102% (inactive) and 9.5% (active) | -7.1% (active) | 105% (inactive) and -9.85% (active) | 113% (inactive) and 23.8% (inactive) | 118% (inactive) and -60.9% (active) | 104% (inactive) and -47.4% (active) | 114% (inactive) and 24% (inactive) | 115% (inactive) and 28.2% (inactive) | 101% (inactive) and 28.5% (inactive)

— PubChem BioAssay (NCI)
